Drawing on PubChem BioAssay, this text covers composite z-score and z-score for five compounds.

Activity calls are given as the source filed them.

For assay [1], the system named is PRMT1 (protein arginine N-methyltransferase 1). In words: PRMT1 binders on small-molecule microarrays, primary screen, biochemical, small-molecule microarray, 635 nm fluorescence (AID 1088).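 Further: binding of Prmt1 protein to compounds spotted on small-molecule microarray slides.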 To be noted: small-molecule microarray binding, higher = more signal.
The nature of assay [2]: yeast growth modulation, basal conditions, primary screen, YJM789 clinical isolate, OD600, 24 h (AID 1089).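 Further: growth of clinical yeast isolate S. cerevisiae YJM 789 seeded 1000 cells per well; test concentration not given here.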 To be noted: S. cerevisiae YJM789 growth, higher = more signal, called active from +8 up or from −8 down.
A short description of assay [3]: fission yeast growth modulation, primary screen, strain 972, OD600, 24 h, no modulator (AID 1090).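 Further: basal condition with compound alone and no growth modifier present; test concentration not given here.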 To be noted: S. pombe 972 growth, higher = more signal, called active from +8 up or from −8 down.
Assay [4] can be described thus: S. cerevisiae growth modulation with rapamycin, primary screen, strain BY4716, OD600, 96 h (AID 1091). Further: test concentration not given here. The note with it: higher = more signal, called active from +8 up or from −8 down.
Assay [5] has as its target Torsin-1A-interacting protein 2 (Homo sapiens) (UniProt Q8NFQ8). In words: LULL1 binders on small-molecule microarray, primary screen, cell lysate, human LULL1 lysate, 635/667 nm fluorescence (AID 1092).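 Further: probe is lysate of COS7 cells overexpressing human LULL1; score merges per-feature 667 nm fluorescence with signal-to-noise.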 The note with it: hLULL1 lysate binding, 635 nm fluorescence, higher = more signal.
The nature of assay [6]: E. coli growth modulation, two-sided OD650, primary screen, E. coli filamentation project, strain DRC41, 24 h (AID 1093).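 Further: MC1000 strain lacking acrAB efflux and sulA so SOS filamentation is blocked; test concentration not given here.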 To be noted: OD650, 24 h, higher = more signal, called active from +8 up or from −8 down.
A short description of assay [7]: small-molecule microarray binders of probe aLefty2, primary screen, biochemical, biotinylated probe, 635/667 nm fluorescence (AID 1094).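 Further: score merges spot fluorescence near 667 nm with spot signal-to-noise ratio.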 The note with it: higher = more signal.
Assay [8] relates to Noggin (protein binding on small-molecule microarray). Kind of assay: Noggin binders on small-molecule microarray, primary screen, biochemical, 635/667 nm fluorescence (AID 1095).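 Further: score merges 667 nm feature fluorescence with signal to noise over triplicate slides.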 To be noted: 635 nm fluorescence, higher = more signal.
Assay [9] concerns the target Neurogenic locus notch homolog protein 3 (Homo sapiens) (UniProt Q9UM47). In words: NOTCH3 binders on small-molecule microarray, primary screen, biochemical, 635/667 nm fluorescence (AID 1096). The note with it: NOTCH3 binding, 635 nm fluorescence, higher = more signal.
Assay [10] can be described thus: small-molecule microarray binders of probe aEGFR, primary screen, biochemical, biotinylated probe, 635/667 nm fluorescence (AID 1097).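 Further: probe is a biotinylated anti-EGFR antibody binding compounds printed on slides; score combines fluorescence near 667 nm and signal to noise of each spot.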 To be noted: higher = more signal.
Assay [11] deals with Plasmodium falciparum Sir2 (PF13_0152, Sir2A). In words: pfSir2 binders on small-molecule microarrays, primary screen, biochemical, small-molecule microarray, 635 nm fluorescence (AID 1098).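 Further: score merges spot fluorescence intensity with its signal-to-noise ratio.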 The note with it: small-molecule microarray binding, fluorescence 635 nm; higher = more signal.
Assay [12] is described as follows: small-molecule microarray binders of probe aDKK1, primary screen, biochemical, biotinylated probe, 635/667 nm fluorescence (AID 1099).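 Further: score merges 667nm spot fluorescence with signal to noise across triplicate slides; reference of the scale not given here.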 To be noted: higher = more signal.
The nature of assay [13]: small-molecule microarray binders of probe aCHRDL2, primary screen, biochemical, biotinylated probe, 635/667 nm fluorescence (AID 1100). The note with it: higher = more signal.
Assay [14] can be described thus: splicing luciferase reporter signal modulators, primary screen, spliceosome inhibition project, cell-based, HEK293, splice +/- reporter (AID 1101).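 Further: HEK293 cells carrying a splicing-competent luciferase reporter gene; test concentration not given here.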 To be noted: luminescence, 24 h, higher = more signal, called active from +8 up or from −8 down.
The target in assay [15] is Fibroblast growth factor 10 (Homo sapiens) (UniProt O15520). In words: FGF10 binders on small-molecule microarrays, primary screen, biochemical, small-molecule microarray, 635 nm fluorescence (AID 1102). The note with it: FGF10 binding, fluorescence 635 nm, higher = more signal.
Chain of Fibroblast growth factor 10 (Homo sapiens) (O15520 whole entry, looked up): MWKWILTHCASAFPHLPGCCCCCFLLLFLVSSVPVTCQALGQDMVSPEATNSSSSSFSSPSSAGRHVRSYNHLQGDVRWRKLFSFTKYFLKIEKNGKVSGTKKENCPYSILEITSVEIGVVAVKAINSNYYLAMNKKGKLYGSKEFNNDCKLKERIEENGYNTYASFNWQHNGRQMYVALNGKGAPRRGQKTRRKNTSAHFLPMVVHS
Assay [16] deals with glycogen synthase kinase-3 (GSK3A per assay name; protocol says GSK3B). In words: GSK3 binders on small-molecule microarrays, primary screen, biochemical, small-molecule microarray, 635 nm fluorescence, GSK3A (AID 1103). Further: the record names both GSK3A and GSK3B. The note with it: small-molecule microarray binding, fluorescence 635 nm; higher = more signal.
Assay [17] concerns the target Epidermal growth factor receptor (Homo sapiens) (UniProt P00533). In words: EGFR binders on small-molecule microarrays, primary screen, biochemical, small-molecule microarray, 635 nm fluorescence (AID 1104).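 Further: score merges 667 nm emission intensity with spot signal to noise over triplicate slides.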 The note with it: EGFR binding, higher = more signal.
In assay [18] the target is Follistatin-related protein 3 (Homo sapiens) (UniProt O95633). In words: FSTL3 binders on small-molecule microarrays, primary screen, biochemical, small-molecule microarray, 635 nm fluorescence (AID 1105).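 Further: score merges emission near 667 nm and signal to noise per printed spot across three slides.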 To be noted: FSTL3 binding, higher = more signal.
Chain of Follistatin-related protein 3 (Homo sapiens) (O95633 whole entry, looked up): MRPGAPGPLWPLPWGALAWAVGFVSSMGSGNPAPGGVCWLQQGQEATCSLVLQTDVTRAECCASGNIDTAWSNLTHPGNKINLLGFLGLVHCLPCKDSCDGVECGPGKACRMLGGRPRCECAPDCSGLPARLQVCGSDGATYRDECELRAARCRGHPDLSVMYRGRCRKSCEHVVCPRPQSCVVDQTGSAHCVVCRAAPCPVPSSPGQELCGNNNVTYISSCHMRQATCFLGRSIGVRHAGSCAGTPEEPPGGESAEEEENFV
For assay [19], the target named is Dickkopf-related protein 1 (Homo sapiens) (UniProt O94907). Kind of assay: DKK1 binders on small-molecule microarrays, primary screen, biochemical, small-molecule microarray, 635 nm fluorescence scan (AID 1106).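 Further: score merges emission near 667 nm with signal to noise over three replicate slides.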 The note with it: DKK1 binding, higher = more signal.
Chain of Dickkopf-related protein 1 (Homo sapiens) (O94907 whole entry, looked up): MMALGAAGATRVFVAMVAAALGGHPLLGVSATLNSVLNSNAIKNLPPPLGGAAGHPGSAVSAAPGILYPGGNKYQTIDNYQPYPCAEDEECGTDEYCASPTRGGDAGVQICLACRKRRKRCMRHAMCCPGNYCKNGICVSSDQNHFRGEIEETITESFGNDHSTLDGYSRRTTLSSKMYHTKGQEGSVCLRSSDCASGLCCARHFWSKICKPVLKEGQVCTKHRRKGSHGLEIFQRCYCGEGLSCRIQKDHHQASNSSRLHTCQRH
Assay [20] concerns Inhibin beta A chain (activin A). In words: INHBA (activin A) binders on microarrays, primary screen, biochemical, small-molecule microarray, 635 nm fluorescence scan (AID 1107).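 Further: mouse activin A protein probed at 4.33 µg/mL on printed slides; score merges bound-protein fluorescence near 667 nm with spot signal-to-noise.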 The note with it: small-molecule microarray binding, higher = more signal.

Chain of Torsin-1A-interacting protein 2 (Homo sapiens) (Q8NFQ8 whole entry, looked up): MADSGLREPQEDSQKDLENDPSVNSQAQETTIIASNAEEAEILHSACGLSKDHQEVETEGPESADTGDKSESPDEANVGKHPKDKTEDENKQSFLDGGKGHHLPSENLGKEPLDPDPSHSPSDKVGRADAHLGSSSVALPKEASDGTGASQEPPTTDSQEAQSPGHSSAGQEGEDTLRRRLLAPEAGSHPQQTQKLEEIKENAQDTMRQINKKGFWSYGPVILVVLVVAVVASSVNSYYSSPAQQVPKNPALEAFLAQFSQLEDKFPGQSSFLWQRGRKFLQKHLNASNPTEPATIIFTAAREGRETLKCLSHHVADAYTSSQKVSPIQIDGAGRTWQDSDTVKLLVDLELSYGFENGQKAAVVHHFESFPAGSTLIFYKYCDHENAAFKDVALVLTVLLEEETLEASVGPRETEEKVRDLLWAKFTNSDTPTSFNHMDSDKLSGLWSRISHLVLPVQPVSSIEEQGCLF
Chain of Epidermal growth factor receptor (Homo sapiens) (P00533 whole entry, looked up): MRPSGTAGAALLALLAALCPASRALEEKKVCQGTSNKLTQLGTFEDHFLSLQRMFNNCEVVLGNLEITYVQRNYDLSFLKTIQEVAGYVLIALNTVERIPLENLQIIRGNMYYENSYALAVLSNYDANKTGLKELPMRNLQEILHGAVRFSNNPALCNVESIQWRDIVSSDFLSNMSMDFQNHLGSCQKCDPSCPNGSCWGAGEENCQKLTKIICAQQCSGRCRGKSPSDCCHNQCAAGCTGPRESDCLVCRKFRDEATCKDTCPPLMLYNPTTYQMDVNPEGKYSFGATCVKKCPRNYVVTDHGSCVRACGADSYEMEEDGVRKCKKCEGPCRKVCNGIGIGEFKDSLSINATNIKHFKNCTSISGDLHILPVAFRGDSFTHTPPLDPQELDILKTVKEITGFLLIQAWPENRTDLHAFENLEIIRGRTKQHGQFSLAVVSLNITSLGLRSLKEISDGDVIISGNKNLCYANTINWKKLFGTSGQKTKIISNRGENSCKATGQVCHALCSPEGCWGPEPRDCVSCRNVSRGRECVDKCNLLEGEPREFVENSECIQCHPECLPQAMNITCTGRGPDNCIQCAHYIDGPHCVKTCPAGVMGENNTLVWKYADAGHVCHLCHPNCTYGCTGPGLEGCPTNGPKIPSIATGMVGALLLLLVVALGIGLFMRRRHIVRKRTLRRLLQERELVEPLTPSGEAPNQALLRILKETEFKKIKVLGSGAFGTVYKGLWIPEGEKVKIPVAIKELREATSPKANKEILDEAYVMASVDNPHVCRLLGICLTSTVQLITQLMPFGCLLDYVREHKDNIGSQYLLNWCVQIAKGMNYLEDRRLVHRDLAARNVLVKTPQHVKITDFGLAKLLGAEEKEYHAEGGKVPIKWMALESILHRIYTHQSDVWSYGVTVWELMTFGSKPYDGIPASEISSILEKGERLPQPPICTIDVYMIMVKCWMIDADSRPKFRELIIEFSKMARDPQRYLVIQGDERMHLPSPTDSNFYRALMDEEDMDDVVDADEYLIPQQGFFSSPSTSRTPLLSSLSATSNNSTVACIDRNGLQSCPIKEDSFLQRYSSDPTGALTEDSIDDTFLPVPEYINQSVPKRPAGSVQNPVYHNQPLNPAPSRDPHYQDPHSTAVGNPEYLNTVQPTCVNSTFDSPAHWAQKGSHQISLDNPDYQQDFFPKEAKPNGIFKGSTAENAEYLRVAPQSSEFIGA
Chain of Neurogenic locus notch homolog protein 3 (Homo sapiens) (Q9UM47 whole entry, looked up): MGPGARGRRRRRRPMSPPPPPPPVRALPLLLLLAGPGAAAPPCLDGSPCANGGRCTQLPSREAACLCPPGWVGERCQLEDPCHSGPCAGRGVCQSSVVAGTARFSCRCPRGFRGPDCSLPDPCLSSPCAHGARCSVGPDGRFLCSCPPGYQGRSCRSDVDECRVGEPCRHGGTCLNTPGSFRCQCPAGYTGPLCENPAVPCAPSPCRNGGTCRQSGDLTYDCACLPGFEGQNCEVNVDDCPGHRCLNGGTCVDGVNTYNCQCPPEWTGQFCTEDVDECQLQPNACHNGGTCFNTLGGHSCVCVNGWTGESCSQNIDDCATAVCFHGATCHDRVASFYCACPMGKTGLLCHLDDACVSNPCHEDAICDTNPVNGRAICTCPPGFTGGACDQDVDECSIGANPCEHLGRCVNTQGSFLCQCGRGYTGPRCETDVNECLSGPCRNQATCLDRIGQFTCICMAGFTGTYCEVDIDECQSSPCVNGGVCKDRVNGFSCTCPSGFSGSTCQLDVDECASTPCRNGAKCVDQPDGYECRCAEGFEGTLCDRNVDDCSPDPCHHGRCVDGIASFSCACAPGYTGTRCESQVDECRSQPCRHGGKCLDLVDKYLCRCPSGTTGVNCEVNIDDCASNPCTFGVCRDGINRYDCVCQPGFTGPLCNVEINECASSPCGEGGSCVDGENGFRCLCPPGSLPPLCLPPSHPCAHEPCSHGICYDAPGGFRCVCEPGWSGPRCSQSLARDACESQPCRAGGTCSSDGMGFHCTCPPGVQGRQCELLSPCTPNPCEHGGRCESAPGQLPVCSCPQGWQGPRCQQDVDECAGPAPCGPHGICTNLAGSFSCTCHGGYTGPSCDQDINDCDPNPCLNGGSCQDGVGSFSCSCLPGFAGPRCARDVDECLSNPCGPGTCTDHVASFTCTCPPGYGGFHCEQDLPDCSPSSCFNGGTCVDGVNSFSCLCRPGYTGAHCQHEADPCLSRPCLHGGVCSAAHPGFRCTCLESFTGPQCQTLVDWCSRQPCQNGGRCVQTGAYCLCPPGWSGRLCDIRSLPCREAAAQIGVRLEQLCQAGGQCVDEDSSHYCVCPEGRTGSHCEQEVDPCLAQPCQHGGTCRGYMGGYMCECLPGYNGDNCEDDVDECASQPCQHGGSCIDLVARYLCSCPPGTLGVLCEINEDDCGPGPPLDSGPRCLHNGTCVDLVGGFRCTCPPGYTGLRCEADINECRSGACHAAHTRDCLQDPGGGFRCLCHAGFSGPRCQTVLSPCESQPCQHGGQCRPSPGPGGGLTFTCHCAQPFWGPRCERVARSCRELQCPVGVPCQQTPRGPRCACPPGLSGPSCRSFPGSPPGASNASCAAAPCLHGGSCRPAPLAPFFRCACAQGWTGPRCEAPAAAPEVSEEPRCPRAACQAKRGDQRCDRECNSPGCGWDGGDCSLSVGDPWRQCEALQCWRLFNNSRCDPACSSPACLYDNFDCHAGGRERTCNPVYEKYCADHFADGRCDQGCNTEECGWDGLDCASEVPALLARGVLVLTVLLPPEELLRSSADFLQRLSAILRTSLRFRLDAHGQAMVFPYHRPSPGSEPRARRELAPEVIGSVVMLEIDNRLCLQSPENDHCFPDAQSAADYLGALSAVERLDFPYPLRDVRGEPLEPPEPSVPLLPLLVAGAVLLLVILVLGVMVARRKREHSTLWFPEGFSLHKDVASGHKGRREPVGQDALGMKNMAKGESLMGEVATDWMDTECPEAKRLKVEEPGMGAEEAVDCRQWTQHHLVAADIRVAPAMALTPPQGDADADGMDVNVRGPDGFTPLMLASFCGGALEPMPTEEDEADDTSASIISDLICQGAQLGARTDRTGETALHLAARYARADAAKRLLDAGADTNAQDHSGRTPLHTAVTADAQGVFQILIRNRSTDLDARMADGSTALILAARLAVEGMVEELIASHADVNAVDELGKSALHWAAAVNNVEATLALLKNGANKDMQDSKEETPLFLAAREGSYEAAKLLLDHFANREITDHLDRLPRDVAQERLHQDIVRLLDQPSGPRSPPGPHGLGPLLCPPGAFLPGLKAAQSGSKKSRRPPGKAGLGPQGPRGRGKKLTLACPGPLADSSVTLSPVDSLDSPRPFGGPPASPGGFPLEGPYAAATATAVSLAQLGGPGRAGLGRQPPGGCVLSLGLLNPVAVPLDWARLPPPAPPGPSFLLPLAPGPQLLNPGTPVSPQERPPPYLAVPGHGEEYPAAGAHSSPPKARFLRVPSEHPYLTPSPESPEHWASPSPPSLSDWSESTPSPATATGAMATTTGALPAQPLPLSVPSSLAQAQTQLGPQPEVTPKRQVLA

For the compound `CCC[C@@H]1[C@@H](Sc2ccccc2)[C@@H](C(=O)O)[C@H](c2ccc(C)cc2)N1S(=O)(=O)c1ccc(C)cc1`, the composite z-score is 1.56 in assay [1]; 3.45 in assay [5]; 0.114 in assay [7]; 1.05 in assay [8]; 1.04 in assay [9]; 0.129 in [10]. In addition, the composite z-score in assay [11] was found to be 1.05; in assay [12], 0.505; in assay [13], 0.284; in assay [15] it was 1.25; in assay [16] it was 1.36; in assay [17] it was 0.163. The figures for the composite z-score in [18], in assay [19] and in assay [20] were 1.34, 0.188 and 0.267, respectively. The z-score is -0.994 (inactive) in assay [2]; 0.674 (inactive) in assay [3]; -0.698 (inactive) in assay [4]; -0.131 (inactive) in assay [6]; -0.114 (inactive) in [14].
Consider `CN(C)CCCNC(=O)[C@@]1(Cc2ccccc2I)c2ccccc2C(=O)N(Cc2ccccc2)[C@H]1c1ccc(CO)cc1`, for which the composite z-score in assay [1] is 1.53; in assay [5], 3.43; in assay [7], -0.542; in [8], 0.557; in assay [9], 1.08; in assay [10], 0.0054. Besides, the composite z-score in assay [11] was 1.54; in assay [12] it was 1.04; in assay [13], -0.726; in assay [15], 1.37; in assay [16] it was 1.33; in assay [17] it was 0.17. The composite z-score is 0.617 in [18], 0.707 in assay [19] and 0.0573 in [20]. Further, the z-score in [2] was -0.282 (inactive); in [3] it was -14 (active); in assay [4] it was -2.33 (inactive); in assay [6], 0.207 (inactive); in assay [14] it was 0.652 (inactive).
As for `CN(C)CCCCNC(=O)[C@H]1C[C@H]2C(=O)NCC(=O)N2[C@H]1c1cccc(OCCO)c1`, the composite z-score is 0.826 in assay [1]; 1.6 in [5]; -0.121 in assay [7]; 0.938 in [8]; 1.01 in [9]; -0.3 in assay [10]. For the same compound, the composite z-score in assay [11] is 0.828; in assay [12], -0.173; in assay [13] it was 0.084; in assay [15], 1.02; in [16], -0.54; in assay [17] it was 0.138. The composite z-score was 0.186 in assay [18], 0.168 in assay [19] and -0.09 in assay [20]. The z-score in assay [2] was 0.259 (inactive); in assay [3] it was 1.06 (inactive); in assay [4], -0.431 (inactive); in [6], 0.52 (inactive); in assay [14], -0.706 (inactive).
On to `COCCOC(=O)N1C(=O)[C@@]2(c3cc(C#CC4=CCCCC4)ccc31)[C@H](C(=O)N1CCN(c3ncccn3)CC1)[C@H]1C(=O)O[C@H](c3ccccc3)[C@H](c3ccccc3)N1[C@@H]2c1ccccc1OCCO`, for which the composite z-score in assay [1] is 1.53; in assay [5], 2.75; in assay [7], -0.0687; in assay [8], 1.14; in [9], 1.04; in [10] it was -0.0749. Besides, the composite z-score in [11] is 0.419; in [12], -0.082; in [13], -0.296; in [15], 1.3; in assay [16], 1.28; in [17] it was 0.396. In addition, the figures for the composite z-score in [18], in assay [19] and in assay [20] were 1.19, 0.402 and 0.451, respectively. In addition, the z-score in assay [2] is 1.3 (inactive); in assay [3], 0.683 (inactive); in assay [4], 4.42 (inactive); in assay [6], 1.96 (inactive); in assay [14], -0.544 (inactive).
Regarding `COC(=O)[C@@]1(CCC(=O)OC(C)(C)C)N=C(c2ccc(OCCCO)cc2)O[C@H]1c1ccccc1CN=[N+]=[N-]`, the composite z-score was 0.373 in [1]; 1.85 in [5]; -0.0963 in [7]; 0.201 in [8]; 0.235 in assay [9]; -0.0418 in [10]. Further, the composite z-score in assay [11] was 1.3; in [12], 0.425; in assay [13] it was 0.87; in [15], -0.035; in assay [16] it was -0.546; in [17] it was -0.827. Besides, the composite z-score in assay [18] was 0.157; in assay [19], -0.346; in assay [20], 0.282. In addition, the z-score in [2] was 0.0206 (inactive); in assay [3], 0.646 (inactive); in assay [4], 9.66 (active); in [6] it was 1.08 (inactive); in assay [14], 1.29 (inactive).
